Reference: article PMC4336329 (PLoS ONE, 2015)
Screen size: about 310,000 compounds; about 14,000 (4.5%) showed an effect of 50% or more. Effects have a minus sign here. Many of the other results were omitted from the sample, so strong results are more common in it than they were.

The compounds below were run against human ether-à-go-go-related gene (hERG) potassium channel (human, UniProt Q12809) (assay: primary screen, population patch clamp on CHO cells stably expressing hERG; higher = less effect of the substance).
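Further: peak tail current of the secondary pulse compared with the same well before compound.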

Sequence of human ether-à-go-go-related gene (hERG) potassium channel (Q12809 whole entry, looked up): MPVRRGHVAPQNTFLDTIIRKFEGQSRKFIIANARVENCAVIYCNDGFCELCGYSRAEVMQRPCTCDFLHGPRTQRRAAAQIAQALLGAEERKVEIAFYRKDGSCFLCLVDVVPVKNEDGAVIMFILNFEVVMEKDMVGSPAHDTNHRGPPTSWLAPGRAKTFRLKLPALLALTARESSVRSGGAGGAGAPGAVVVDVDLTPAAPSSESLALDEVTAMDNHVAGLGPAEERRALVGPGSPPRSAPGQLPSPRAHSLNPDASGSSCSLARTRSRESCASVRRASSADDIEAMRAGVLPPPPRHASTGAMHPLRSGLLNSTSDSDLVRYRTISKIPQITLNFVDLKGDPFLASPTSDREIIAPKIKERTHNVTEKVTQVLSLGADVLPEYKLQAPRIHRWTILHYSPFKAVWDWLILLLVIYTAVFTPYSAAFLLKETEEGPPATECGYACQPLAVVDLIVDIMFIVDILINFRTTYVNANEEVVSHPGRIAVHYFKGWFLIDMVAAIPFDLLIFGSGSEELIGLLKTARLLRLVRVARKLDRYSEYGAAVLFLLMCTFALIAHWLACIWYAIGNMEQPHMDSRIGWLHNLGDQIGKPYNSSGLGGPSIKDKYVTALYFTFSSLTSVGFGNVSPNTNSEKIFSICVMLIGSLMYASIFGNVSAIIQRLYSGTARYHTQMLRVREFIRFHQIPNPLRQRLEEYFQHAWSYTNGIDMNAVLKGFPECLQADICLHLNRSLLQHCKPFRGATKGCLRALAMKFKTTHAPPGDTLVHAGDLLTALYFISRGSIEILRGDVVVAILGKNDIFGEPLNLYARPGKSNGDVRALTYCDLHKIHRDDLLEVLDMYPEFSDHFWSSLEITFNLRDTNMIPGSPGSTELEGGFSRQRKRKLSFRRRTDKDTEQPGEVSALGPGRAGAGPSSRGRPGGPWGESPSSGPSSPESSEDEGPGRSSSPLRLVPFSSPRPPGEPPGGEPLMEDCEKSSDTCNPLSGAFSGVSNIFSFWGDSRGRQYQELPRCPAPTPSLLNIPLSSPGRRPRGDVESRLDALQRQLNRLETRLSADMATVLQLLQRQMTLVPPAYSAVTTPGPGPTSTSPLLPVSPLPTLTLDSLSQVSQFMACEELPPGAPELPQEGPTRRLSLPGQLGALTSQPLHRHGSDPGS

| Structure (SMILES) | hERG current change (%, negative = inhibition) at 10uM |
| --- | --- |
| O=C(O)C(=O)O.OC(CNC1CCCc2ccccc21)COc1ccc2ccccc2c1 (centres unmarked) | -72.3% |
| COc1cc(CNCCN2CCOCC2)ccc1OCc1c(Cl)cccc1Cl.Cl | -50.6% |
| O=C(CSc1nc2c(c(=O)n1-c1ccc(Cl)cc1)SCC2)NCc1ccco1 | -19.4% |
| CN(CCOc1ccccc1)C(=O)c1ccc(OC2CCN(C(=O)C3CC3)CC2)cc1 | -25.7% |
| COc1ccc(S(=O)(=O)NCc2ccc(C(=O)N(C)Cc3ccco3)cc2)cc1 | -19.1% |
| Cc1csc(NC(=O)c2ccc(C)c([N+](=O)[O-])c2)n1 | -41.6% |
| COc1ccc(CSc2ncn[nH]2)cc1[N+](=O)[O-] | 2.83% |
| CCC(Sc1ccc2nnc(-c3ccc(F)cc3)n2n1)C(=O)OC (centres unmarked) | -48.3% |
| Cc1c(C(=O)Nc2ccccc2)sc2nc(-c3ccccc3)cn12 | -4.89% |
| CCOc1ccccc1-n1c(SCC(=O)NC(C)(C)C)nnc1-c1ccoc1C | 1.75% |
| COc1cc(Cl)ccc1OCc1cc(C(=O)NC(C)Cc2cccnc2)no1 (centres unmarked) | -30.7% |
| O=C(CSc1ncn[nH]1)Nc1ccc(Br)cc1F | -5.57% |
| O=C(C[n+]1ccccc1)N/N=C/c1cccs1.[Cl-] | 12% |
| CCc1nnc(NC(=O)c2cc(C)oc2C)s1 | -10% |
| O=C(c1ccc([N+](=O)[O-])cc1)N1CCN(C2=NS(=O)(=O)c3ccccc32)CC1 | -46.2% |
| CCOC(=O)c1cnc2ccc(OCC)cc2c1NCc1ccccc1 | -40.3% |
| O=C(COc1ccc(-n2ccnc2)cc1)Nc1cccc(F)c1 | -54.6% |
| CN(Cc1ccc(OC(F)F)cc1)C(=O)c1ccccc1Sc1ccccc1C#N | -60.5% |
| CC(C)OCCCN(C)C1CCN(S(=O)(=O)c2ccc(-c3ccc(=O)[nH]n3)s2)CC1 | -35.8% |
| Fc1ccc(Cn2nnnc2CN2CCN(C3CCCC3)CC2)cc1 | -49.1% |
| COc1ccc(Cn2c(=S)[nH]c3cc(C(=O)N4CCCCC4)ccc3c2=O)cc1 | 13.3% |
| CCCCn1c(SCC(=O)N2CCOCC2)nc2ccccc2c1=O | -68.4% |

| Structure (SMILES) | hERG current change (%, negative = inhibition) at 10uM |
| --- | --- |
| Cc1ccc(NC(=S)Nc2nc(CC(=O)Nc3ccccc3)cs2)cc1 | 13% |
| COc1cc(CN2CCCC(CO)(Cc3ccccc3)C2)ccc1O (centres unmarked) | -17.6% |
| CC(/C=C/C=C/c1ccccc1)=N/NC(=O)c1ccc2c(c1)OCCO2 | 7.79% |
| COCCn1c(-c2ccc(F)cc2)nc2oc3cc(OC)ccc3c(=O)c2c1=O | -19.6% |
| Cc1nn(CCCC(=O)NCc2ccc(Cl)cc2)c(C)c1[N+](=O)[O-] | -41.9% |
| COCCNC(=O)COc1ccc(N(C)S(=O)(=O)c2ccc3ccccc3c2)cc1 | -62% |
| O=S(=O)(N1CCCCC1)N1CCN(c2ccc(F)cc2)CC1 | -35.9% |
| CCC1CN(C(=O)NCc2ccc(F)cc2)c2cc(Cl)ccc2O1 (centres unmarked) | 12.5% |
| CCc1nc(Nc2ccccc2)c2oc3ccccc3c2n1.Cl | -5.28% |
| COc1cccc(CNCCc2ccc(F)cc2)c1.O=C(O)C(=O)O | -9.82% |
| CC(=O)N1CCc2cc(S(=O)(=O)CCC(=O)N3CCN(c4ccccc4)CC3)ccc21 | 7.15% |
| Cc1ccc(NC(=O)c2cccc(S(=O)(=O)N(C)C3CCCCC3)c2)nc1 | -34.7% |
| Cc1cc(C(=O)NCC(=O)OCC(=O)NCCc2ccccc2)ccc1[N+](=O)[O-] | -16.9% |
| Cc1ccc(C)c(Cn2nnc3c(=O)[nH]c(C4CCN(C(=O)c5cccs5)CC4)nc32)c1 | -66.5% |
| CN(Cc1cccc(Cl)c1)C(=O)C1CCC(=O)N(C2CC2)C1 (centres unmarked) | 1.31% |
| OC(COC(c1ccccc1)c1ccccc1)CN1CCCCC1 (centres unmarked) | -62.9% |
| N#Cc1nc(-c2ccc(OCc3ccccc3)cc2)oc1N1CCOCC1 | 10.4% |
| CCOC(=O)c1c(C)[nH]c(C)c1S(=O)(=O)N1CCN(C(=O)c2ccco2)CC1 | 16.5% |
| CN(C)CCCN(C(=O)c1cc2ccccc2oc1=O)c1nc2ccc(F)cc2s1.Cl | -68.1% |
| COc1ccc(C)cc1NC(=O)c1cccc(-c2ccc(OC(C)=O)cc2)c1 | 28.5% |
| CC(OCCN1CCCC1)(c1ccc(F)cc1)c1ccc(F)cc1.Cl | -63.1% |
| COc1ccc(-n2nc(C(=O)NCc3ccco3)c3c4ccccc4n(C)c3c2=O)cc1 | 18.1% |
